High-throughput results from PubChem.
A selection: hits, their analogues and other compounds. The true share with any hit is near 1.4%.
3CLpro inhibitor: SARS-CoV 3CLpro protease inhibition | recombinant SARS-CoV 3CLpro, quenched FRET peptide cleavage | inhibition, % at 6 µM | P0C6X7 | actives 0.14% (n = 290,000); in the data active means inhibition above about 12%
RecA intein inh: inhibitors of M. tuberculosis RecA intein splicing | inhibition, % (test concentration not listed) | cell-free RecA intein splicing, fluorescence | P9WHJ3 | actives 0.75% (n = 290,000); in the data active means inhibition above about 30%
PrPC surface inh: reduces human prion protein on the cell surface; P04156; cell surface PrPC, TR-FRET read-out; inhibition, % at 13.8 µM; actives 0.43% (n = 370,000); AID 720596; in the data active means inhibition above about 24%
Mtb hypoxia inh: Mtb hypoxia fluorescent reporter inhibition. M. tuberculosis hypoxia-regulated fluorescent reporter, fluorescence. fluorescence inhibition, % (concentration not given with the values). actives 0.1% (n = 300,000); in the data active means fluorescence inhibition mostly above about 23%, no sharp cut-off; inactive means mostly below about 17%
BJeLR viability: BJeLR cell viability loss; BJeLR (HRASV12) viability, CellTiter-Glo ATP luminescence, 48 h; inhibition, % (test concentration not listed); actives 0.17% (n = 300,000); AID 1554; in the data active means inhibition above about 50%
PrP UTR inh: inhibition of PrP 5' UTR reporter expression | cell-based PrP 5' UTR mRNA reporter, plate reader | inhibition, % (no concentration beside the values) | actives 0.35% (n = 340,000) | AID 488862; in the data active means inhibition above about 52%
PrPC confirm: confirmation of inhibitors of cell surface human prion protein; shares compounds with PrPC surface inh; cell surface PrPC level, TR-FRET; inhibition, % at 13.8 µM; actives 65% (n = 1,500); AID 743200; in the data active means inhibition above about 25%
LD9 tox: kills or reduces viability of LD9 cells in PrPc counter-screen. shares compounds with PrPC surface inh. LD9 cells cytotoxicity, luminescence viability. inhibition, % at 13.8 µM. actives 29% (n = 1,500). AID 743201; in the data active means inhibition above about 9.5%
Large screens that a line does not name were inactive (follow-up assays come after a bar, where shown).

COc1cccc(NC(=O)CCC2CCN(C(=O)C3CC=CCC3)CC2)c1 (stereo not given)	PrPC surface inh 29 | PrPC confirm inactive | LD9 tox inactive
COC(=O)CC1=NN(c2ccccc2)C(=O)/C1=C\c1ccc(OC)cc1	none
N#C/C(=C\c1c(Cl)cccc1Cl)c1nn(-c2ccccc2)c(-n2cccc2)c1C#N	none
COc1ccc2c(c1)C1C(CO2)C(c2ccccc2)[C@]2(C)C(=O)NCC(=O)N12 (stereo not given in full)	none (no result: 3CLpro inhibitor, RecA intein inh, PrPC surface inh, BJeLR viability, PrP UTR inh)
CC(C)C(=O)NC(c1ccc(Cl)cc1Cl)c1ccc2cccnc2c1O (stereo not given)	PrPC surface inh 30 | PrPC confirm 25 | LD9 tox 9.8
COc1cc(C=C(NC(=O)c2ccccc2)C(=O)Nc2cccc(O)c2)c([N+](=O)[O-])cc1OC	none (no result: 3CLpro inhibitor, RecA intein inh, PrPC surface inh, BJeLR viability, PrP UTR inh)
O=C(Nc1ccn(Cc2ccccc2F)n1)c1ccc(COc2ccc(Br)cc2)cc1	PrPC surface inh 32 | PrPC confirm inactive | LD9 tox inactive
Cc1cc2cc(CNC(=O)c3cccs3)ccc2n1C	PrPC surface inh 35 | PrPC confirm inactive | LD9 tox inactive
CCOC(=O)c1c(NC(=O)COc2ccccc2C#N)sc2c1CC(C)(C)NC2(C)C	PrPC surface inh 117 | PrPC confirm 104 | LD9 tox 31
O=C(Nc1oc2ccccc2c(=O)c1-c1ccc2c(c1)OCO2)c1ccco1	PrPC surface inh 33.5 (no result: 3CLpro inhibitor, RecA intein inh, Mtb hypoxia inh, BJeLR viability, PrP UTR inh) | PrPC confirm 28.0 | LD9 tox inactive
COc1ccc(N(C)S(=O)(=O)c2cccc(C(=O)OC(C(=O)Nc3cc(C)cc(C)c3)c3ccccc3)c2)cc1 (stereo not given)	PrPC surface inh 25.6 | PrPC confirm inactive | LD9 tox inactive
CCn1c(=O)c(C(=O)NCc2ccccn2)c(O)c2ccccc21	PrPC surface inh 30 (no result: RecA intein inh, Mtb hypoxia inh) | PrPC confirm 40 | LD9 tox inactive
CCc1ccc(NC(=O)CC(C)=NNC(=O)COc2ccc(C)cc2Br)cc1	none (no result: 3CLpro inhibitor, RecA intein inh, PrPC surface inh, BJeLR viability, PrP UTR inh)
Cc1ccc(C)c(Nc2ccc(C(=O)NCCc3ccccc3)cn2)c1	PrPC surface inh 27 | PrPC confirm inactive | LD9 tox inactive
COc1ccc(-c2nnc(OC)c3ccccc23)cc1	none
CC(CC(=O)c1cccs1)CC(=O)c1cccs1	none
N#CC(=C=[N-])C1=C(C#N)C(c2ccccc2F)C([n+]2ccccc2)C(O)(C2CC2)N1 (stereo not given)	PrPC surface inh 63 | PrPC confirm inactive | LD9 tox inactive
Cn1c(=O)c2c(nc(CN3CCc4ccccc4C3)n2Cc2ccccc2F)n(C)c1=O	PrPC surface inh 27 | PrPC confirm inactive | LD9 tox inactive
O=S(=O)(Nc1ccncc1)c1cc(Cl)c(Cl)cc1Cl	PrPC surface inh 43 | PrPC confirm inactive | LD9 tox inactive
N#Cc1cccc(C(c2nnnn2C2CCCC2)N2CCCCCC2)c1 (stereo not given)	PrPC surface inh 41 (no result: Mtb hypoxia inh) | PrPC confirm inactive | LD9 tox inactive
CCOC(=O)c1c(NC(=O)COc2ccccc2OCC)sc2c1CC(C)(C)NC2(C)C	none (no result: 3CLpro inhibitor, PrPC surface inh)
C#CCOCCOCCOCCNc1nc(N2CCN(C(=O)C(CCCCN)n3cc(C(N)CO)nn3)CC2)nc(N2CCN(C(=O)C(CCCCN)n3cc(C(N)CC(C)C)nn3)CC2)n1 (stereo not given)	none (no result: 3CLpro inhibitor, RecA intein inh, PrPC surface inh, BJeLR viability, PrP UTR inh)
Cn1c(=O)cc(Nc2ccccc2)[nH]c1=O	none
COc1cccc(C(=O)NCc2ccc3c(c2)cc(C)n3C)c1	PrPC surface inh 46 | PrPC confirm 49 | LD9 tox inactive
Cc1cccc2sc(NC(=O)c3cc(S(=O)(=O)N(C)C)ccc3N3CCCC3)nc12	PrPC surface inh 50 | PrPC confirm 31 | LD9 tox inactive
CC1CCCC(=CNc2ccc(C(=O)O)cc2)C1=O (stereo not given)	none (no result: 3CLpro inhibitor, RecA intein inh, PrPC surface inh, BJeLR viability, PrP UTR inh)
CCOC(=O)c1sc(NC(=O)Nc2ccccc2)cc1C	PrPC surface inh 35 | PrPC confirm 25 | LD9 tox 22
Oc1ccc(/C=N/N=C/c2ccc(O)c(O)c2)cc1O	none (no result: Mtb hypoxia inh)
Cc1cccc(NC(=O)CSc2nnc(-c3ccncc3)n2CC2CCCO2)c1 (stereo not given)	PrPC surface inh 60.3 | PrPC confirm inactive | LD9 tox inactive
O=S(=O)(Nc1ccc(Cc2ccncc2)cc1)c1ccc(Br)cc1	PrPC surface inh 36 | PrPC confirm 31 | LD9 tox inactive
COc1ccc(C(=O)Nc2ccccc2C(=O)NN=Cc2ccncc2)cc1OC	none (no result: 3CLpro inhibitor, RecA intein inh, PrPC surface inh, BJeLR viability, PrP UTR inh)
Cn1nnnc1Sc1ncnc2scc(-c3ccc(Br)cc3)c12	PrPC surface inh 25 (no result: 3CLpro inhibitor, RecA intein inh, BJeLR viability) | PrPC confirm 27 | LD9 tox 22
Brc1ccc2[nH]ncc2c1	none
NCCCCCc1cn(C(CCC(=O)O)C(=O)NCCCCCCCCCCC(=O)N2CCNCC2)nn1 (stereo not given)	none (no result: 3CLpro inhibitor, RecA intein inh, PrPC surface inh, BJeLR viability, PrP UTR inh)
O=C(Nc1ccccc1)Nc1ccc(-n2ccc(C(F)(F)F)n2)cc1	PrPC surface inh 26 | PrPC confirm inactive | LD9 tox 9.9
Cc1[nH]c(=O)c(C#N)c(C)c1CSc1ncccn1	PrPC surface inh 29 (no result: 3CLpro inhibitor) | PrPC confirm 25 | LD9 tox inactive
